# SW480 rereplic: A quantitative high throughput screen for small molecules that induce DNA re-replication in SW480 colon adenocarcinoma cells | SW480 DNA re-replication, Hoechst DNA content imaging, 48 h | Potency, µM (series often up to 46.1 µM), for inactives: at the top dose re-replication activation, hits mostly activators | actives 1.8% (n = 340,000) | AID 624297, 2012; also: potency is read from the fitted curve at half-maximal effect; % of control where 0% means no effect; nearly all actives have a fitted effect of over 55% in size
#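 250 cells/well; 23 nL cpd via pin tool; 48 hr, 37 C, 5% CO2; Hoechst 40 min; imager read of total nuclear intensity, ex 405/em 500-530 nm.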
# IL-1B inflam inh: qHTS for Inhibitors of Inflammasome Signaling: IL-1-beta AlphaLISA Primary Screen | THP-1 LPS/ATP IL-1B secretion, AlphaLISA, 16 h; active compounds read low | activity change, % at 57.5 µM | actives 4.7% (n = 360,000); in the data active = activity change below about -50%; inconclusive = mostly about -30% to -49%; also: % is scaled to controls: 0 for no effect and ±100 for the full control effect
#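 THP-1 cells pretreated 1 hr with compounds (up to 57.5 uM final), then stimulated with LPS (250 ng/mL final) plus ATP (1.25 mM final); secreted IL-1B measured by AlphaLISA after 16 hr, decreased signal indicating inhibition.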
# Vif-A3G inh: qHTS for Inhibitors of Vif-A3G Interactions: qHTS; DNA dC->dU-editing enzyme APOBEC-3G (Homo sapiens), Q9HC16; HeLa A3G-eYFP + Vif (tagged APOBEC3G with the HIV-1 protein that degrades it), YFP fluorescence, overnight; Potency, µM (doses to about 46.1 µM), for inactives: at the highest dose activity, negative = active, most hits filed as inhibitors; actives 0.076% (n = 410,000); AID 602310, 2012; also: potency is read from the fitted curve at half-maximal effect; % is scaled to controls: 0 for no effect and ±100 for the full control effect; nearly all actives have a fitted effect of over 60% in size
# Target sequence (Q9HC16 whole entry, looked up): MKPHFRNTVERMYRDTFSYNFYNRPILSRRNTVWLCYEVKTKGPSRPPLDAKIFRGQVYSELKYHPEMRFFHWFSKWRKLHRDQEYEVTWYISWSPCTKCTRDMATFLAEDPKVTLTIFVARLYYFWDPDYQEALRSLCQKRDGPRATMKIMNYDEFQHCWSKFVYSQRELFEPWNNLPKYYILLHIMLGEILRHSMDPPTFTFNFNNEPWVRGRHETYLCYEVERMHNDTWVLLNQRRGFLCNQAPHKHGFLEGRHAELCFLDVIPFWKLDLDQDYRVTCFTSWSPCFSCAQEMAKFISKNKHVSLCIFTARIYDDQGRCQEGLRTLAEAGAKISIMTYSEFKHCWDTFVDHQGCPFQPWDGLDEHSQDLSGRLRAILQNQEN
#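 Read-out is eYFP fluorescence (Ex 488/Em 500-530) from Vif-expressing HeLa A3G-eYFP cells; more signal means A3G escaped Vif-mediated degradation. Cells plated overnight, compound pinned in, incubated overnight at 37 deg C.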
# Giardia killer: Small Molecules that selectively kill Giardia lamblia: qHTS; Giardia lamblia trophozoite viability; activity change, % at 7.66 µM, hits read low; actives 0.15% (n = 340,000); in the data active = activity change below about -80%; inconclusive = between about -30% and that limit;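 also: parasites exposed to compound for two days anaerobically before the ATP read; % is scaled to controls: 0 for no effect and ±100 for the full control effect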
#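 Giardia trophozoites, 100 cells per well, were exposed to compounds for 48 hrs at 37 deg C under anaerobic conditions; viability was then read as ATP content by bioluminescence after 15-30 min at room temperature.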
# Vif-APOBEC3F blk: qHTS for Inhibitors of Vif-A3F Interactions: qHTS; HeLa A3F-eYFP + Vif (tagged APOBEC3F with the HIV-1 protein that degrades it), YFP fluorescence increase; AID 602313, 2012; actives 0.2% (n = 390,000); Potency, µM (top dose mostly 46.1 µM), for the others: top-dose activity, negative = active; also: potency is read from the fitted curve at half-maximal effect; % of control where 0% means no effect; nearly all actives have a fitted effect of over 65% in size
#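 Fluorescence increase (Ex 488/Em 500-530) after overnight compound treatment at 37 deg C flags inhibition of Vif-driven A3F-eYFP loss in stable HeLa A3F-eYFP/Vif cells seeded overnight beforehand.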
# MCF10A rereplic: A quantitative high throughput screen for small molecules that induce DNA re-replication in MCF 10a normal breast cells | Potency, µM (top dose mostly 46.1 µM), for the others: at the top dose activity, positive = re-replication, hits mostly activators | MCF 10A DNA re-replication, Hoechst nuclear intensity, 48 h | AID 624296, 2012 | actives 2.9% (n = 350,000); also: potency is read from the fitted curve at half-maximal effect; % of control where 0% means no effect; nearly all actives have a fitted effect of over 50% in size
# Starred values were filed as active, the others as inactive; ? = inconclusive; / = no result given. Most compounds without a hit are left out; they make up all but 6.9% or so of the library. Unless noted, calls follow the shape of the dose curve; as a rule, active = well fitted curve in the direction sought with a large enough effect; inconclusive = small, poorly fitted or top-dose-only effect, or another doubt; inactive = no such curve, though single readings can be large; an effect the other way counts as inactive or inconclusive.
SMILES,SW480 rereplic,IL-1B inflam inh,Vif-A3G inh,Giardia killer,Vif-APOBEC3F blk,MCF10A rereplic
Cc1cc(C)c(NC(=O)CSC2=Nc3ccccc3C3=NC(CC(=O)NCc4cccs4)C(=O)N23)c(C)c1 (centres undefined),/,/,0.9%,/,1.8%,/
CCOc1ccc(C(=O)/C=C/c2ccc(SC)cc2)cc1,?,-19.0,-1.4%,8.6,3.4%,?
Cc1ccc(/C=C/C(=O)c2ccc(O)cc2)cc1,18.4µM*,-99.7*,?,?,8.6%,?
COc1cc(NS(=O)(=O)c2ccc(C)cc2)c2ncccc2c1,3.66µM*,54.1,-13.3%,5.2,4.5%,23.6%
COc1cc(NC(=O)c2cccnc2)c(OC)cc1NC(=O)c1ccc(Br)cc1,-0.6%,-1.3,3.7%,4.0,8.1%,1.2%
N=c1c(C(=O)NCCc2ccccc2)cc2c(=O)n3ccccc3nc2n1CCCN1CCOCC1,5.17µM*,-56.2*,0.5%,4.9,8.1%,?
CCc1ccc2c(c1)C1(C(=O)N2)N2CCCC2C(C(=O)c2ccc3ccccc3c2)C12C(=O)Nc1ccccc12 (centres undefined),?,-99.3*,-15.4%,7.0,-9.8%,?
O=C(c1cc(-c2ccc(Br)cc2)nc2ccccc12)N1CCN(c2ccccc2O)CC1,?,-61.7*,-4.6%,-10.9,-2.4%,?
N=c1n(CC(=O)c2cccc([N+](=O)[O-])c2)c2ccccc2n1Cc1ccccc1,?,-104.1*,-2.6%,5.8,?,?
O=C1NC(c2cccc3ccccc23)Nc2ccccc21 (centres undefined),?,38.6,-40.3%,1.4,7.6%,0.92µM*
CCC1CN(C(=O)N2CCC(C(=O)NCCCc3ccccc3)CC2)c2ccccc2O1 (centres undefined),/,/,4.0%,/,-1.7%,/
CCCCN(CC)CCCNC(=O)c1ccc2c(c1)N(Cc1ccc(C)cc1)C(=O)c1ccccc1S2,/,/,-18.2%,/,0.6%,/
COc1ccccc1Nc1nc(-c2c(C)nc3ncccn23)cs1,?,-98.7*,?,17.3,16.9%,9.2%
CCN(N=O)c1ccc(/C=C/c2ccnc3ccccc23)cc1,/,/,-8.1%,/,/,/
CN1C=C/C(=C\c2cc[n+](C)c3ccccc23)c2ccccc21,-23.5%,-71.3*,4.8%,-1.5,?,0.581µM*
O=C1C2C3C=CC(CO)(O3)C2C(=O)N1c1ccccc1-c1ccccc1 (centres undefined),10.3µM*,-82.5*,-20.1%,26.2,-12.0%,7.31µM*
O=C(N/N=C/c1ccccc1O)C1CC(=O)N(c2ccc(Cl)cc2)C1 (centres undefined),5.8µM*,178.5,-27.0%,-29.0,-3.3%,?
Cc1ccc([N+](=O)[O-])cc1-c1ccc(/C=N/NC(=O)c2cc3c(ccc4ccccc43)o2)o1,-12.6%,1.9,0.7%,-17.3,-5.7%,-3.0%
CN(CC(=O)Nc1ccc(Cl)c(C(F)(F)F)c1)C(=O)C1CCC1,-94.3%,-5.7,0.8%,-16.2,1.5%,3.6%
COc1ccccc1N(C)S(=O)(=O)c1ccc(C(=O)N(C)Cc2ccc(Cl)s2)cc1,2.6%,?,0.7%,-1.9,-19.0%,25.9µM*
COc1cc(OC)cc(-n2c(=O)c3ccccc3n(CC(=O)NCCc3ccc(OC)c(OC)c3)c2=O)c1,/,/,4.4%,/,3.8%,/
Cn1cc([N+](=O)[O-])c(C(=O)Nc2cc(Oc3ccccc3)cc([N+](=O)[O-])c2)n1,4.11µM*,-14.7,-17.7%,-17.0,-24.9%,2.91µM*
C=CCNC(=O)/C(=C\c1ccco1)NC(=O)c1ccco1,-0.1%,12.2,-0.3%,-11.8,0.8%,-3.2%
COc1cccc(NC(=O)CCC2CCN(C(=O)Cc3cccc(F)c3)CC2)c1,-2.7%,1.6,-1.9%,-7.2,3.1%,15.0%

# Compound activity as filed in PubChem.
